# Data reported in PubChem BioAssay (NCI).
# Compounds without any hit were thinned out: in the full panel of roughly 83,000, 20% have a hit.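 Compound tested at a single concentration for 48 hours in 96-well plates; a percent growth value below 10 was scored as active.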 A number with no mark means an inactive call. Calls of active or inactive are those of the source.
# System: SR leukemia
# Assay: NCI-60 one-dose screen, 48 h (100 = growth as untreated, 0 = no growth, -100 = all killed)
# Conditions: 10 µM
row,Structure (SMILES),growth
1,NC(CSC(c1ccccc1)(c1ccccc1)c1cccc2ccccc12)C(=O)O (stereo not given),112%
2,CC(=O)[C@H]1CC[C@]2(C)[C@@H]1CC[C@@H]1[C@@]3(C)CC(CCC#N)(CCC#N)C(=O)C(C)(C)[C@@H]3CC[C@]12C,101%
3,NC1=NC(c2ccc(Cl)cc2)C2=C(N1)/C(=C/c1ccc(Cl)cc1)CCC2 (stereo not given),20.8%
4,C/C(=N\O)c1ccc(NC(=O)CSc2nnc(-c3ccccc3)n2-c2ccccc2)cc1,106%
5,NC1=CC(=O)C(=O)c2cccnc21,86%
6,C[n+]1c2ccccc2nc2ccccc21,25.9%
7,COc1cc(-c2nn(-c3ccc(NC(=O)NCCNS(=O)(=O)c4ccc(F)cc4)cc3)cc2-c2ccncc2)ccc1Cl,1.26% (active)
8,O=C(CSc1nccc(Nc2cccc3ccccc23)n1)c1ccc(Cl)cc1,90.9%
9,CCCCCCCCCCOC(c1ccccc1)c1ccccc1,93.7%
10,O=C1/C=C/[C@@H](O)[C@@H]2C[C@@H](O)C[C@H]2/C=C/CCC[C@H](CCc2ccc(C(F)(F)F)cc2)O1,1.16% (active)
11,O=C(O)c1cn(C2CC2)c2cc(N3CCN(C(=O)c4cc(-c5ccc(Cl)cc5)nc5ccccc45)CC3)c(F)cc2c1=O,47.4%
12,CN(C)CCC1(c2ccccc2)CCN(C)C1=O (stereo not given),112%
13,COc1ccc(Nc2cnc3cc(NS(=O)(=O)c4ccc(C)cc4)ccc3n2)cc1,30%
14,COc1cc(-c2nn(-c3cccc(NC(=O)CCNc4ccc(N5CCOCC5)cc4)c3)cc2-c2ccncc2)ccc1Cl,5.07% (active)
15,COc1cccc(-c2nc3sccn3c2-c2cccc(S(C)(=O)=O)c2)c1,94.7%
16,COc1cc(CNC(=O)C2CSC3(C)c4ccccc4C(=O)N23)cc(OC)c1OC (stereo not given),77.4%
17,COc1cc2cc(Oc3ccc(NC(=O)c4ccc(Cl)c(C(F)(F)F)c4)cc3)c(C)nc2cc1OC,37.1%
18,CN(C)CCCSc1ccccc1NC1=C(Cl)C(=O)C(Nc2ccccc2SCCCN(C)C)=C(Cl)C1=O,2.97% (active)
19,COc1ccc(-c2cc(-c3ccc(Cl)cc3)nc(SCCCCCCC(=O)NO)n2)cc1OC,21.3%
20,O=C(NCCNC(=O)c1ccc(F)cc1)Nc1ccc(-n2cc(-c3ccncc3)c(-c3ccc(Cl)c(O)c3)n2)cc1,-0.62% (active)

row,Structure (SMILES),growth
1,Cc1ccc(Cl)cc1NC(=O)CCl,43.2%
2,Nc1ncc(-c2cnn(C3CCNCC3)c2)cc1-c1nc2ccccc2o1,-74.7% (active)
3,O=C(CCCSc1nc(-c2ccccc2)cc(-c2ccc(Cl)cc2)n1)NO,26.3%
4,COc1ccc2nc3cc(Cl)ccc3c(Nc3cc(CN4CCCC4)c(O)c(CN4CCCC4)c3)c2n1,-18.6% (active)
5,CN(C)CCOc1cccc(-c2nc3sccn3c2-c2ccnc(S(C)(=O)=O)n2)c1,102%
6,Cc1ccc(C(=O)C2C(=O)C3CCC2C3)cc1 (stereo not given),129%
7,COc1cc(-c2csc(NC(=O)Nc3cc(C(F)(F)F)cc(C(F)(F)F)c3)n2)cc(OC)c1OC,16.5%
8,O=C(CNc1nnc(-c2cccnc2SCc2ccccc2)s1)Nc1nc(Cl)cc(Cl)n1,98.5%
9,O=C(O)c1ccc(-n2cc(CNc3ccc(Oc4ccccc4)cc3)c(-c3ccccc3)n2)cc1,38.6%
10,C/C=C/C1=CN2C(=O)c3cc(OC4OC(C)C(NC)C(C)(O)C4O)c(C)c(O)c3N=C[C@@H]2C1 (stereo not given in full),0.588% (active)
11,COc1ccc(/C(C#N)=C/c2ccccc2OC)cc1,34.7%
12,O=S(=O)(O)c1ccc(Cl)cc1,92.5%
13,N#CCc1csc(Cc2ccccc2)n1,98.6%
14,O=C(/C=C/C=C/c1c(C2CC2)nc2ccccc2c1-c1ccc(F)cc1)c1cccs1,-6.7% (active)
15,N#CC1=C(N)Oc2cc(N)ccc2C1c1cccnc1 (stereo not given),70.6%
16,O=C(Cn1cc(CO)nn1)Nc1nc2ccccc2s1,100%
17,CCn1c(SCCc2ccccc2)nnc1-c1nn(-c2ccc(Cl)cc2Cl)c(-c2ccc(Cl)cc2)c1C,37.6%
18,Cc1cc(C(C#N)c2ccc(Cl)cc2)c(Cl)cc1NC(=O)c1cc(I)cc(I)c1O (stereo not given),27.6%
19,Cn1cnc([N+](=O)[O-])c1/C=C1\Oc2ccc(Br)cc2C1=O,33.9%
20,Cc1cc(Cl)ccc1Nc1nc(C(F)(F)F)ccc1C(=O)N/N=C/c1c(Cl)cccc1Cl,-26.6% (active)
